In test [1] the target is Albumin (Bos taurus) (UniProt P02769). Description: bovine serum albumin binders on microarray, profiling panel, artefact control for SMM control protein annotation, biochemical, small-molecule microarray, Alexa647 label, 635/667 nm fluorescence (AID 1118).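 Note: score merges 667 nm emission intensity and signal-to-noise per printed compound spot.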 To be noted: BSA-A647 binding, fluorescence 635 nm, higher = more signal.
Test [2] in a line: small-molecule microarray binders of probe aXIP, primary screen, biochemical, NeuroSMM set, 635/667 nm fluorescence (AID 1119).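 Note: probe is the protein aXip251-270 applied at 1 µg/mL to compound-printed slides; binding of probe to printed compounds measured as 667 nm fluorescence plus signal to noise.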 Conditions: higher = more signal, called active from +8 up or from −8 down.
The nature of test [3]: small-molecule binders of probe aNOTCH3, primary screen, biochemical, small-molecule microarray, 635/667 nm fluorescence (AID 1120).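 Note: probe is a biotin-tagged antibody raised against NOTCH3 rather than NOTCH3 protein; score merges spot fluorescence near 667 nm with spot signal to noise.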 Conditions: higher = more signal.
Test [4] in a line: small-molecule binders of probe aNOTCH2, primary screen, biochemical, small-molecule microarray, 635/667 nm fluorescence (AID 1121).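 Note: score merges feature fluorescence read at 667 nm with its signal to noise.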 To be noted: higher = more signal.
For test [5], the target named is Carbonic anhydrase 2 (Homo sapiens) (UniProt P00918). In words: CAII small-molecule binders, profiling panel, biochemical, small-molecule microarray, Alexa647-labelled CAII (AID 1122). Conditions: CAII-A647 binding fluorescence, higher = more signal.
Test [6] in a line: COS7 lysate on small-molecule microarray, probe aHis, 635 nm (AID 1123).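 Note: z-score combines 667nm fluorescence intensity with signal-to-noise per printed compound spot.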 Conditions: COS7 cell lysate, fluorescence, higher = more signal.
A short description of test [7]: compound binding in COS7 lysate, probe aLAP1, primary screen, cell lysate, small-molecule microarray (AID 1124).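 Note: lysate comes from COS7 cells expressing LAP1 and is applied at 0.3 µg/mL; score merges spot fluorescence near 667 nm with signal-to-noise over triplicate slides.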 To be noted: probe aLAP1, fluorescence, higher = more signal.
In test [8] the test system is Sam68 (KHDRBS1). Description: Sam68 small-molecule binders, primary screen, biochemical, small-molecule microarray, 635 nm fluorescence (AID 1125).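 Note: score merges 667 nm channel intensity with signal to noise over triplicate slides.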 To be noted: small-molecule microarray binding, higher = more signal.
In test [9] the test system is Chordin-like protein 2 (CHRDL2). Description: CHRDL2 small-molecule binders, primary screen, biochemical, small-molecule microarray, 635 nm fluorescence (AID 1126).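 Note: printed compound slides probed with Chrdl2 protein at 4 µg/mL for 1 h at 4 C; score merges 667 nm emission intensity with signal to noise over three replicate slides.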 Conditions: small-molecule microarray binding, fluorescence 635 nm; higher = more signal.
For test [10], the target named is Concanavalin-A (Canavalia ensiformis) (UniProt P02866). Description: ConA small-molecule binders, primary screen, artefact control for SMM control protein annotation, biochemical, small-molecule microarray, Alexa647 label, 635 nm (AID 1127).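 Note: z combines 667 nm emission intensity with signal-to-noise across three replicate slides.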 Conditions: ConA-A647 binding fluorescence, higher = more signal.

The source made the active and inactive calls.

Albumin (Bos taurus), sequence (P02769 whole entry, looked up): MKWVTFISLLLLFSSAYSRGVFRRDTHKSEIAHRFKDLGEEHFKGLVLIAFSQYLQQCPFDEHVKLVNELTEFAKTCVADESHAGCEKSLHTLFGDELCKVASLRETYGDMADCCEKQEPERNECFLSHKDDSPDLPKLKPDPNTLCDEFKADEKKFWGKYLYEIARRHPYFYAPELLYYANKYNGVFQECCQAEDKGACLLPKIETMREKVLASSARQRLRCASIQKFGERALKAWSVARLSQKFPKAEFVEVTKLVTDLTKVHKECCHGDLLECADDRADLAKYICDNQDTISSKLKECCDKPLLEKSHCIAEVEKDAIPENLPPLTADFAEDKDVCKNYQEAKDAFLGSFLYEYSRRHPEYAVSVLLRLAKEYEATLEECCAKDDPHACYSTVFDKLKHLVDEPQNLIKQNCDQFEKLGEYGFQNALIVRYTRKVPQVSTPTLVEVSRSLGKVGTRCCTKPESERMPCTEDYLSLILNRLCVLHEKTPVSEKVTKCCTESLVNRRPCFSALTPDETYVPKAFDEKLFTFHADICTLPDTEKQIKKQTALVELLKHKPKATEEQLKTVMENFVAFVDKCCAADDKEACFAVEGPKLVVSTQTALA
Concanavalin-A (Canavalia ensiformis), sequence (P02866 whole entry, looked up): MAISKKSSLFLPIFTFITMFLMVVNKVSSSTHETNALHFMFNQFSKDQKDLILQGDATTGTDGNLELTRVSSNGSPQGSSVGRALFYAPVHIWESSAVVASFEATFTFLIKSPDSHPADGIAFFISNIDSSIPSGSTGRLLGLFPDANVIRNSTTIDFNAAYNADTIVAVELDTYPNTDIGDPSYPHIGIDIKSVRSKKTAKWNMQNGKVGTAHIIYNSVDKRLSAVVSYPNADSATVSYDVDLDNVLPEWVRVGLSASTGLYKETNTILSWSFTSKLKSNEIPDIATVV

`CO[C@H]1O[C@H](CO)[C@@H](OC(=O)Nc2ccccc2-c2ccccc2)[C@H](OC(=O)Nc2ccccc2)[C@H]1OC(=O)Nc1ccccc1`: the composite z-score in test [1] is 0.167; in test [3], 0.199; in [4], -0.0846; in test [5], 0.701; in test [6] it was 2.41; in test [7] it was 0.268. Further, the composite z-score in test [8] amounted to 1.3; in test [9], 0.697; in [10], 1.15. Further, the composite Z-score in test [2] is -0.295 (inactive).
For `C=CCOC(=O)[C@H]1[C@@H]2C(=O)O[C@@H](c3ccccc3)[C@@H](c3ccccc3)N2[C@@H](c2ccc(OCCOC(=O)[C@@H]3C[C@@H]4C(=O)N[C@@H](CCCC[N+](C)(C)C)C(=O)N4[C@@H]3c3ccc(O)cc3)cc2)[C@]12C(=O)Nc1ccc(I)cc12`, the composite z-score in test [1] is -0.691; in test [3], -0.0647; in test [4] it was -0.0267; in [5], 0.572; in [6] it was 1.28; in [7], 0.517. The composite z-score came out at 1.29 in test [8], 1.14 in test [9] and 1.03 in [10]. Moreover, the composite Z-score in test [2] was 0.61 (inactive).
On to `COC(=O)[C@@]1(Cc2ccc(OC)cc2)[C@H]2c3cc(C(=O)N(C)C)[nH]c3C[C@H]2CN1C(=O)c1ccccc1`, for which the composite z-score in [1] is 0.0277; in test [3] it was -0.0477; in test [4], 0.013; in test [5], 0.742; in test [6], 0.1; in test [7], -0.106. Besides, the results for the composite z-score in test [8], in test [9] and in test [10] were -1.13, -0.372 and 0.0575, respectively. Besides, the composite Z-score in [2] was 0.184 (inactive).
Take `CN(C)c1ccc(C(O)C2C=CC3C(=O)N(Cc4ccccc4)C(=O)C3N2n2cnnc2)cc1` (stereo not given): the composite z-score in test [1] is -0.184; in test [3], -0.0023; in test [4] it was -0.0993; in test [5], 0.244; in [6] it was 0.0348; in [7] it was -0.0894. Further, the composite z-score is -0.671 in test [8], 0.245 in test [9] and -0.46 in test [10]. Further, the composite Z-score in test [2] is 0.111 (inactive).
As for `CCOC(=O)C1=C[C@@H](C(C)(C)C)N(S(=O)(=O)c2ccc(C)cc2)[C@H]1c1ccc(C#N)cc1`, the composite z-score in test [1] stood at 0.684; in [3] it was 0.0935; in test [4], 0.0655; in test [5], 0.632; in test [6], 2.72; in test [7], 0.969. The composite z-score is 1.31 in test [8], 0.582 in [9] and 1.09 in test [10]. In addition, in test [2], the composite Z-score is -0.795 (inactive).
On to `COc1ccc(C(O)C2C=CC3C(=O)NC(=O)C3N2Nc2ccc(Cl)cc2Cl)c2ccccc12` (stereo not given), for which the composite z-score in test [1] was determined as 0.678; in [3], 0.0328; in test [4] it was 0.0856; in test [5], 0.602; in [6], 1.94; in test [7], 0.709. Moreover, the composite z-score in [8] was 0.35; in test [9] it was -0.359; in [10], 0.934. Also, in test [2], the composite Z-score is 0.309 (inactive).
As for `Cc1ccc(S[C@]2(C(=O)NC3CC3)CC(=O)N(C(C)C)[C@@H]2c2ccc(CO)cc2I)cc1`, the composite z-score in test [1] is 0.899; in test [3], -0.364; in test [4], -0.2; in [5], 0.7; in test [6], 1.16; in [7], 0.048. Moreover, the composite z-score in [8] was 0.238; in test [9], -1.06; in [10], 0.0412. Further, the composite Z-score in test [2] was -0.6 (inactive).
On to `CC(C)N1C(=O)c2ccccc2[C@](C)(C(=O)NCC(F)(F)F)[C@@H]1c1ccc(CO)cc1`, for which the composite z-score in test [1] was -0.267; in test [3], -0.407; in test [4] it was 0.0344; in test [5] it was 0.852; in [6] it was 2.55; in test [7] it was 1.14. Also, the composite z-score in test [8] was -0.701; in [9], -0.912; in test [10], -1.22. Further, in test [2], the composite Z-score was -0.415 (inactive).
As for `COc1ccc(C(=O)Nc2cccc(CN3C(=O)[C@@]4(O[C@@H](CC(=O)N5CCC[C@H]5CO)[C@H]([Si](C)(C)c5ccc(OC)cc5)[C@H]4C)c4ccccc43)c2)cc1`, the composite z-score is 0.343 in [1]; 0.0305 in test [3]; -0.11 in [4]; 0.531 in test [5]; 1.75 in test [6]; -0.19 in test [7]. Further, the composite z-score stood at 1.34 in [8], 0.862 in test [9] and 1.17 in test [10]. For the same molecule, in test [2], the composite Z-score is -0.0697 (inactive).
Regarding `O=C1C[C@@](C(=O)O)(c2ccc([N+](=O)[O-])cc2)[C@@H](c2ccc(CO)cc2)N1C1CCCCC1`, the composite z-score in [1] was 0.88; in test [3] it was 0.204; in test [4], -0.0029; in test [5], 0.508; in test [6], 2.02; in test [7], 0.281. Also, the values for the composite z-score in test [8], in test [9] and in [10] were 1.34, 0.0583 and 1.05, respectively. The composite Z-score in [2] is 0.628 (inactive).
As to `CC(C)=C1C(=O)C(c2ccccc2)=C2CN3C(=O)N(CCc4ccccc4)C(=O)[C@]3(C)[C@H]21`, the composite z-score in [1] is 0.826; in test [3] it was 0.0162; in [4], 0.166; in test [5] it was 0.373; in test [6] it was 1.23; in test [7], -0.414. For the same molecule, the values for the composite z-score in test [8], in [9] and in [10] were 0.141, -0.686 and 0.809, respectively. Further, the composite Z-score in test [2] was 0.432 (inactive).
As for `CCCNC(=O)[C@@]1(c2ccc([N+](=O)[O-])cc2)CC(=O)N(C(C)C)[C@@H]1c1ccc(CO)cc1`, the composite z-score in [1] was 0.667; in [3] it was -0.344; in [4] it was -0.0876; in test [5] it was 0.801; in [6], 1.7; in test [7], 0.188. Besides, the composite z-score in test [8] was -0.626; in test [9], -1.54; in test [10] it was -0.536. Also, the composite Z-score in test [2] is -0.0527 (inactive).
As for `CC(C)(C)N1CC=CC23O[C@@H]4/C=C\CCCOC(=O)C4[C@H]2C(=O)N(CCCCCO)[C@@H]3C1=O` (stereo not given in full), the composite z-score was -1.58 in test [1]; -0.349 in test [3]; -0.126 in test [4]; 0.941 in test [5]; -0.584 in test [6]; 0.566 in test [7]. Besides, the composite z-score in test [8] is -0.484; in test [9] it was -1.46; in [10] it was -1.46. In [2], the composite Z-score is 0.794 (inactive).
As for `CC(C)=CCCC=C(C)C(O)C1C=CC2C(=O)N(c3ccccc3)C(=O)C2N1Nc1ccc(C#N)cc1` (stereo not given), the composite z-score in test [1] is 0.976; in test [3], 0.518; in test [4], -0.157; in [5] it was 0.596; in [6] it was 2.34; in test [7], 1.54. Further, the results for the composite z-score in test [8], in test [9] and in [10] were 1.03, 0.173 and 1.11, respectively. In [2], the composite Z-score was -0.213 (inactive).

(Values after PubChem BioAssay.)
